The results in this text go back to PubChem BioAssay (NCI).

Among the test systems are T-47D breast; BT-549 breast; MDA-MB-435 melanoma; SW-620 colon; MCF7 breast; HCT-116 colon; HCC-2998 colon; KM12 colon.
Experiment in all cases: NCI-60 one-dose screen, 48 h (100 = growth as untreated, 0 = no growth, -100 = all killed)
What all share (conditions): 10 µM unless noted

The panel holds about 83,000 compounds, 20% with a hit somewhere; the sample as a whole holds those more often.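 Assay: single dose, 48 h. Readout: percent growth (0 = no net growth; negative = cell death). Active: <10.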 Unmarked numbers belong to inactive results. The source made the active and inactive calls.

Turning to `O=C1Nc2c(ccc(Cl)c2Cl)/C1=C\c1cc(C(F)(F)F)cc(C(F)(F)F)c1`, the growth is -0.235% (active) with T-47D breast; 14.9% in the experiment with BT-549 breast; -53.4% (active) in the experiment on MDA-MB-435 melanoma; -77.6% (active) in the experiment with SW-620 colon; -3.68% (active) in the experiment on MCF7 breast; -61.3% (active) with HCT-116 colon. For the same compound, the growth in the experiment with HCC-2998 colon was 12.8%; with KM12 colon, -74.6% (active).
Take `Cc1cc(N2CCCCCC2)nc(NC2CCCC(Nc3ccnc4cc(Cl)ccc34)C2)n1` (stereo not drawn): the growth in the experiment with T-47D breast was -50.3% (active); with BT-549 breast, -85.1% (active); in the experiment on MDA-MB-435 melanoma, -87.7% (active); in the experiment with SW-620 colon, -76.9% (active); in the experiment on MCF7 breast it was -56.8% (active); with HCT-116 colon, -95.9% (active). Further, the growth in the experiment on HCC-2998 colon was -80.3% (active); in the experiment on KM12 colon, -75.5% (active).
`CCN1CCC2(CC1)NC(=O)c1c(c3ccc(Cl)c(Cl)c3n1C)C2C#N` (stereo not drawn): the growth is 75% in the experiment with T-47D breast; 37.2% with BT-549 breast; -59.9% (active) in the experiment on MDA-MB-435 melanoma; 37.6% in the experiment on SW-620 colon; 35% in the experiment on MCF7 breast; 14% in the experiment on HCT-116 colon. The results for the growth in the experiment on HCC-2998 colon and in the experiment on KM12 colon were -5.34% (active) and 41.2%, respectively.
Take `NC1=C(Cl)C(=O)c2ccc(S(N)(=O)=O)cc2C1=O`: the growth in the experiment with T-47D breast is -46.1% (active); in the experiment with BT-549 breast it was -91.5% (active); with MDA-MB-435 melanoma, -86.8% (active); in the experiment on SW-620 colon, -77.9% (active); in the experiment on MCF7 breast, -49.5% (active); in the experiment with HCT-116 colon it was -90.1% (active). In addition, the results for the growth with HCC-2998 colon and with KM12 colon were -97.1% (active) and -72.1% (active), respectively.
Consider `O=C(O)c1ccc(NC(=O)c2ccc(-c3cccc([N+](=O)[O-])c3)o2)cc1`, for which the growth with T-47D breast is 102%; in the experiment on BT-549 breast, 107%; with MDA-MB-435 melanoma, 100%; with SW-620 colon it was 96%; in the experiment with MCF7 breast, 89.8%; with HCT-116 colon, 105%. Besides, the growth in the experiment with HCC-2998 colon was 99.3%; in the experiment on KM12 colon it was 99.5%.
Consider `COc1cccc(-c2nc3sccn3c2-c2ccnc(NCCCNS(=O)(=O)c3c(Cl)cccc3Cl)c2)c1`, for which the growth was 5.35% (active) in the experiment on T-47D breast; 43.2% with BT-549 breast; 64.5% in the experiment with MDA-MB-435 melanoma; 76.8% in the experiment on SW-620 colon; 65.8% with MCF7 breast; 52.6% in the experiment with HCT-116 colon. For the same compound, the results for the growth with HCC-2998 colon and with KM12 colon were 84.8% and 68.2%, respectively.
Turning to `COc1ccc(-c2cc(Nc3ccnc(N4CCOCC4)n3)on2)cc1`, the growth in the experiment on T-47D breast is 55.1%; in the experiment with BT-549 breast, 57.1%; in the experiment with MDA-MB-435 melanoma, -30.2% (active); in the experiment with SW-620 colon, 31.1%; in the experiment with MCF7 breast, 24.4%; in the experiment with HCT-116 colon it was 12.7%. For the same compound, the growth in the experiment on HCC-2998 colon was 40.4%; with KM12 colon it was 20.3%.
For `O=C1Nc2cc(-c3ccc(O)cc3)ccc2/C1=C/c1ccc[nH]1`, the growth was 0.283% (active) with T-47D breast; 16.9% in the experiment on BT-549 breast; 7.05% (active) in the experiment on MDA-MB-435 melanoma; 14.1% in the experiment on SW-620 colon; 1.73% (active) in the experiment with MCF7 breast; 4.68% (active) in the experiment with HCT-116 colon. Further, the growth was -13.9% (active) in the experiment on HCC-2998 colon and 2.31% (active) in the experiment on KM12 colon.
Regarding `Cc1ccc(NC(=O)C2CCC(CN3CCN(C)CC3)CC2)cc1Nc1nccc(-c2cccnc2)n1` (stereo not drawn), the growth with T-47D breast was 86.2%; with BT-549 breast, 103%; in the experiment with MDA-MB-435 melanoma it was 93.5%; with SW-620 colon, 98.4%; in the experiment with MCF7 breast, 83.8%; with HCT-116 colon it was 101%. The growth in the experiment on HCC-2998 colon was 106%; with KM12 colon, 97.3%.
Take `COc1ccc2cc(-c3nn(-c4ccc(C(=O)O)cc4)cc3CO)ccc2c1`: the growth with T-47D breast is 98.5%; in the experiment with BT-549 breast, 93.5%; in the experiment on MDA-MB-435 melanoma it was 98.6%; with SW-620 colon it was 107%; in the experiment on MCF7 breast it was 91%; in the experiment on HCT-116 colon, 91%. The growth in the experiment on HCC-2998 colon was 100%; in the experiment on KM12 colon, 101%.
`O=C1C=CC(=O)N1c1ccc2c(c1)Cc1cc(F)ccc1-2`: the growth in the experiment on T-47D breast was 103%; in the experiment with BT-549 breast, 105%; in the experiment on MDA-MB-435 melanoma it was 102%; in the experiment with SW-620 colon it was 98.1%; in the experiment with MCF7 breast, 90.2%; in the experiment with HCT-116 colon, 94.3%. The growth was 93.3% in the experiment on HCC-2998 colon and 102% in the experiment with KM12 colon.
Turning to `CCN(CC)S(=O)(=O)c1ccc(OC)c(NC(=O)c2[nH]c(C)c3c2CCCCC3=O)c1`, the growth in the experiment on T-47D breast was 16.6%; in the experiment on BT-549 breast, 59.8%; in the experiment with MDA-MB-435 melanoma it was 31.3%; in the experiment on SW-620 colon, 67%; with MCF7 breast, 19%; with HCT-116 colon it was 33.7%. Besides, the growth is 42.3% in the experiment on HCC-2998 colon and 47.9% in the experiment with KM12 colon.
For `CC(C)C1=C[C@@]23CC[C@@H]4[C@](C)(CCC[C@@]4(C)C(=O)N4CCCNCC4)[C@H]2C[C@@H]1[C@H]1C(=O)CCC(=O)[C@H]13`, the growth is 100% in the experiment on T-47D breast; 104% with BT-549 breast; 109% with MDA-MB-435 melanoma; 105% in the experiment with SW-620 colon; 90.4% in the experiment on MCF7 breast; 103% in the experiment with HCT-116 colon. Further, the growth is 107% with HCC-2998 colon and 101% with KM12 colon.
`CC1(C)CC[C@]2(C(=O)Nc3ccccn3)CC[C@]3(C)C(=CC[C@@H]4[C@@]5(C)C/C(=C/c6cccnc6)C(=O)C(C)(C)[C@@H]5CC[C@]43C)[C@H]2C1`: the growth in the experiment with T-47D breast was 12.8%; in the experiment with BT-549 breast, 42.2%; with MDA-MB-435 melanoma it was 38.3%; in the experiment with SW-620 colon, 33.9%; in the experiment with MCF7 breast it was 11.4%; in the experiment with HCT-116 colon it was 11.4%. Further, the growth with HCC-2998 colon is 40.4%; in the experiment on KM12 colon it was 40.1%.
As to `CS(=O)(=O)c1ccc(-n2nc(-c3ccc(Br)cc3)c3ccccc3c2=O)cc1`, the growth in the experiment on T-47D breast is 86.5%; in the experiment with BT-549 breast, 91.1%; in the experiment on MDA-MB-435 melanoma it was 103%; in the experiment with SW-620 colon, 104%; with MCF7 breast, 85.9%; with HCT-116 colon it was 96.7%. Besides, the growth was 98% in the experiment with HCC-2998 colon and 102% with KM12 colon.
As for `Cc1cc(N2CCOCC2)nc(N[C@@H]2CCC[C@H](Nc3ccnc4cc(Cl)ccc34)C2)n1`, the growth in the experiment with T-47D breast is -56.6% (active); in the experiment on BT-549 breast, 26%; in the experiment with MDA-MB-435 melanoma it was -83% (active); with SW-620 colon it was -1.97% (active); in the experiment on MCF7 breast, 5.31% (active); in the experiment with HCT-116 colon, -6.15% (active). In addition, the growth is 11.2% with HCC-2998 colon and 20.6% in the experiment on KM12 colon.
